# Assay results from PubChem BioAssay (NCATS).
# Several values for one entry are separate records, joined by “and”; a condition that tells them apart may be missing. Equal values may be shown once. Inconclusive results are not listed. Activity calls are given as the source filed them. The call rests on the fitted dose curve; in most records, active means well fitted inhibition curve with a large enough effect; inconclusive means small, poorly fitted or top-dose-only effect; inactive means flat fitted curve, though single readings scatter.
# Test system: HaCat
# Test: Cytotoxic Profiling of Annotated Libraries Using Quantitative High-Throughput Screening (AID 1296008); further: nearly all actives have a fitted effect of over 60% in size
# Conditions: Five cell lines viability, CellTiter-Glo ATP luminescence, 48-72 h; max response: hits give low values
# Procedure, shortened: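 Cytotoxicity was measured as CellTiter-Glo ATP luminescence, read after 10 min at room temperature. Compound treatment of the cells lasted 48 or 72 hr at 37 degrees Celsius in a qHTS format.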
# On the % scale 0 is the no-effect control and ±100 the full control effect; potency means the concentration at half of the fitted maximal effect.
SMILES,max response,outcome,Potency
O=C(OC1C[C@H]2CC[C@@H](C1)[N+]21CCCC1)C(O)(c1ccccc1)c1ccccc1 (stereo partly drawn),1.67% (inactive),,
Oc1ccc2ccccc2c1SSc1c(O)ccc2ccccc12,,inactive; activator,
Oc1ccc(-c2nc(-c3ccc(F)cc3)c(-c3ccncc3)[nH]2)cc1,-6.19% (inactive),,
Nc1ccn([C@@H]2O[C@H](CO)[C@@H](O)C2O)c(=O)n1 (stereo partly drawn),,inactive,
CC1(C)C(=O)N(CCN2CCC(C(=O)c3ccc(F)cc3)CC2)c2ccccc21,-16.9% (inactive),,
C[C@]12CCC(=O)C=C1CC[C@@H]1[C@H]2[C@@H](O)C[C@@]2(C)[C@H]1CC[C@]2(O)C(=O)CO,-4.53% (inactive),,
O=C(c1ccccc1)c1ccc2n1CCC2C(=O)O (stereo not drawn),,inactive,
CCOC(=O)C(C)Oc1cccc2c(=O)n(CC(=O)Nc3ccc4c(c3)OCCO4)ccc12 (stereo not drawn),,inactive,
O=C(CS(=O)Cc1ccco1)NCC=CCOc1cc(CN2CCCCC2)ccn1 (stereo not drawn),0.787% (inactive),,
COC(=O)C1=C(C)NC(C)=C(C(=O)OC(C)C)C1c1cccc2nonc12 (stereo not drawn),-5.13% (inactive) and 3.88% (inactive),,
CC[C@]1(O)C[C@H]2CN(CCc3c([nH]c4ccccc34)[C@@](C(=O)OC)(c3cc4c(cc3OC)N(C=O)[C@H]3[C@@](O)(C(=O)OC)[C@H](OC(C)=O)[C@]5(CC)C=CCN6CC[C@]43[C@@H]65)C2)C1,,inactive,
Clc1ccc2c(N3CCN(CCCN4CCN(c5ccnc6cc(Cl)ccc56)CC4)CC3)ccnc2c1,,inactive,
CN(C)c1ccc2nc3ccc(=[N+](C)C)cc-3sc2c1,,,3.72 µM (active) and 10.6 µM (active)
